Source: ChEMBL document CHEMBL4513216, “Probing the Open Global Health Chemical Diversity Library for Multistage-Active Starting Points for Next-Generation Antimalarials” (ACS Infect Dis, 2020)
The whole screen tested about 69,000 compounds, of which about 8,600 (12%) showed an effect of 50% or more. Only a selection was taken, and strong results are over-represented in it overall.

Tested on: Plasmodium berghei
Experiment: Screen against P. berghei liver stage (PbLuc), transformed with Luciferase, at 10uM
Assay type: functional, HepG2
Conditions: tested at 10 uM

| Compound | INHIBITION |
| --- | --- |
| COc1cccc(-c2n[nH]cc2-c2nc(CN3CCCC3)no2)c1 | 34% |
| CN(C)[C@@H]1CN(Cc2cccnc2)C[C@H]1c1cn(C)c2ccccc12 | 23.69% |
| O=C(COCCOc1ccccc1)N1CCCC(n2ccnc2)C1 (centres undefined) | 15.6% |
| CCn1c(=O)c2sccc2n(CC(=O)Nc2cccc(Cl)c2)c1=O | 33.3% |
| CC(C)(C)n1cc(CNC2CCN(C(=O)c3ccoc3)CC2)cn1 | 1.75% |
| Cc1ccc(-c2nc(CCNC(=O)NC3CCN(C)CC3)co2)cc1 | -9.14% |
| CN(Cc1ccco1)Cc1ccccc1CNC(=O)c1ccncc1 | -4.86% |
| CCOc1ccc2c(c1)CN(Cc1nc3c(cnn3C)c(=O)[nH]1)CC2 | 48.2% |
| CNc1nc(C(=O)N2C[C@@H]3CC[C@H]2CN(C2CCOCC2)C3)cs1 | 12.8% |
| O=C(c1ccccc1F)N1CCC2(CC1)CC(N1CCCC1)CO2 (centres undefined) | 44.8% |
| COc1ccc(-c2cnc(NC(C)=O)[nH]2)cc1 | 56% |
| CCOc1ncccc1C(=O)N1CCCC(n2nc(C)cc2C)C1 (centres undefined) | 0.0996% |
| CC(=O)N(C)c1nc(CN2CCCC2Cn2nc(C)cc2C)cs1 (centres undefined) | -14.7% |
| COc1ccc(CNC(=O)NC(C)(C(=O)O)c2ccco2)cc1F (centres undefined) | 53.9% |
| CS(=O)(=O)CCN1CCc2c(ncn2C2CC2)C1 | -2.43% |
| CNC(=O)[C@H]1C[C@H]2CN(Cc3cccc(C)c3)C[C@@H]1O2 | 57.3% |
| Cc1nn(C)c(N(C)C)c1CNC(C)COc1ccc(F)cc1F (centres undefined) | -41.6% |
| OC1(CN(Cc2cccnc2)C2CCCCC2)CNCCOC1 (centres undefined) | 41.8% |
| Cn1ncc2c1NC(=O)CC2c1cc(Cl)ccc1F (centres undefined) | 8.49% |
| Cc1ccnc(OC[C@]23COC[C@H]2CN(C(=O)c2cnccn2)C3)n1 | 32.2% |
| CNc1cc(N2CCCC2CNCc2cccnc2C)ncn1 (centres undefined) | 21.5% |
| CCc1nnc2n1CCN(C(=O)c1ccc3[nH]nnc3c1)C2 | -1.85% |
| CCCC(=O)Nc1ccc(CC(=O)N(C)CCc2cn[nH]c2)cc1 | 17.3% |
| CCOc1ccc(S(=O)(=O)NCc2cccnc2N(C)C)cc1 | 67.5% |
| Cc1ccc(S(=O)(=O)N2CCC3(CC(C(=O)NCC(C)C)=NO3)C2)cc1 (centres undefined) | -10.2% |
| CCc1nnc(CN2CCCC2Cn2cc(C)cn2)o1 (centres undefined) | -29.1% |
| Cc1cccc2c(CCNC(=O)[C@H](N)c3ccccc3)c[nH]c12 | 61.1% |
| CC(=O)N1CC(C(=O)NC(C)c2cnn(C)c2C)C1 (centres undefined) | 8.57% |
| Cn1c(=O)c2sccc2n(CC(=O)Nc2cccc(Cl)c2)c1=O | -25.5% |
